# Data taken from PubChem BioAssay.
# Several values for one entry are separate records, joined by “and”; a condition that tells them apart may be missing. Equal entries are not always repeated. Results filed as inconclusive are left out. A structure can be active in one record and inactive in another. Activity calls are given as the source filed them. Unless noted, cut-off not given; nearly all actives show AC50 up to about 26 µM.
# Key:
# [1] = growth inhibition of DIPG glioma cells, dose response, cell-based, SU-DIPG-XVII, MIPE5.0, CellTiter-Glo, qHTS (AID 1347060); settings: SU-DIPG-XVII viability, CellTiter-Glo ATP luminescence;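 on AC50: cells exposed to compound for 48 hours before viability readout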
# [2] = growth inhibition of DIPG glioma cells, dose response, cell-based, SU-DIPG-XIII, MIPE4.0, CellTiter-Glo, qHTS (AID 1347061; cut-off not given, nearly all actives have AC50 up to about 37 µM;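 further: cells exposed to compound for 48 hours before readout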); settings: SU-DIPG-XIII viability, CellTiter-Glo ATP luminescence
# [3] = growth inhibition of DIPG glioma cells, dose response, cell-based, JHH-DIPG-1, MIPE4.0, CellTiter-Glo, qHTS (AID 1347062; cut-off not given, nearly all actives have AC50 up to about 27 µM;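 on AC50: cells exposed to compound for two days before readout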); settings: JHH-DIPG-1 viability, CellTiter-Glo ATP luminescence
# [4] = growth inhibition of DIPG glioma cells, dose response, cell-based, SU-DIPG-XIII, MIPE5.0, CellTiter-Glo, qHTS (AID 1347064; cut-off not given, nearly all actives have AC50 up to about 23 µM;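 on AC50: cells exposed to compound for 48 hours before the viability read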); settings: SU-DIPG-XIII viability, CellTiter-Glo ATP luminescence
# [5] = viability loss in pontine glioma line – cell-based, SU-DIPG-XXV, MIPE5.0, CellTiter-Glo, qHTS, dose response (AID 1347065); settings: CellTiter-Glo ATP luminescence;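 further: cells exposed to compound for 48 hours before ATP readout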
# [6] = SU-DIPG-VI glioma cell viability, MIPE4.0 library, CellTiter-Glo luminescence, qHTS (AID 1347066; cut-off not given, nearly all actives have AC50 up to about 30 µM;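 further: cells exposed to compound for 48 hours before readout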); settings: CellTiter-Glo ATP luminescence
# [7] = JHH-DIPG-1 glioma cell viability, MIPE5.0 library, CellTiter-Glo luminescence, qHTS (AID 1347067); settings: JHH-DIPG-1 glioma viability, CellTiter-Glo ATP luminescence;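 further: cells exposed to compound for 48 hours before readout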
# [8] = SU-DIPG-XXV glioma cell viability, MIPE5.0 library, qHTS (AID 1347068; cut-off not given, nearly all actives have IC50 up to about 30 µM;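 on IC50: cells exposed to compound for 48 hours before viability readout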)
# [9] = sensitizers of A549 cells to miR-34 induction, primary screen, imaging, A549 dox-inducible miR-34, nuclei and caspase counts (AID 1347080;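 active means compounds whose cell count with miR-34 switched on is under 0.7 times the count with it off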); settings: A549 miR-34 inducible, Hoechst nuclei count, 48 h
# [10] = survival rescue of mitochondrial mutant cells in low glucose, primary screen, MELAS cybrids, Rieske KO mouse fibroblasts, CellTiter-Glo (AID 1508586;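 active means mean z-score across replicates of 1.96 or higher in either the MELAS or the Rieske mutant cell line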;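 further: z relative to plate mean and SD of compound and empty wells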)
# [11] = LFS_MB_P medulloblastoma growth inhibition, cell-based, chromothripsis tumors, cisplatin or BGB combos (AID 1671449; in the data active means inhibition above about 80%;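 further: cells exposed for 96 hours; 0% = vehicle DMSO and 100% = killing by high DMSO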); settings: LFS_MB_P medulloblastoma cells
# [12] = HDN33 neuroblastoma growth inhibition, cell-based, chromothripsis tumors, cisplatin or BGB combos (AID 1671450; in the data active means inhibition above about 80%;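 further: cells exposed to compound for four days; 0% = vehicle DMSO and 100% = cell killing by high DMSO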); settings: HDN33 neuroblastoma cells, stronger effect = higher value
# [13] = ICB984 medulloblastoma cell growth inhibition, synergistic combos for chromothripsis tumors, cisplatin or BGB combos (AID 1671451; call rule not given here;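 further: cells exposed for 96 hours before readout; 0% = vehicle DMSO and 100% = killing by high DMSO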); settings: ICB984 medulloblastoma cells, drug combinations, stronger effect = higher value
# [14] = HTB85 osteosarcoma cell growth inhibition, synergistic combos for chromothripsis tumors, BGB or cisplatin IC20 combos (AID 1671453; in the data active means inhibition above about 80%;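 further: cells exposed for 96 hours before readout; 0% = vehicle DMSO and 100% = high DMSO killing control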); settings: HTB85 osteosarcoma cells, drug combinations, stronger effect = higher value
# [15] = MDA-MB-436 breast carcinoma cell growth inhibition, synergistic combos for chromothripsis tumors, BGB or cisplatin combos (AID 1671458; call rule not given here;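 further: cells exposed for 96 hours; 0% = vehicle DMSO and 100% = killing by high DMSO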); settings: MDA-MB-436 breast carcinoma growth inhibition, drug combinations, stronger effect = higher value
# [16] = growth inhibition of BT084 medulloblastoma cells, cell-based, ICGC_MB145, cisplatin and BGB IC40 combos (AID 1671461; in the data active means inhibition above about 80%;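 further: cells exposed to drugs for 96 hours; 0% = vehicle DMSO and 100% = high DMSO full killing control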); settings: drug combinations, stronger effect = higher value
# [17] = growth inhibition of RCMB18 medulloblastoma cells, cell-based, cisplatin and BGB IC40 combos (AID 1671462; in the data active means inhibition above about 80%;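 further: cells exposed to compound for four days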); settings: stronger effect = higher value
# [18] = growth inhibition of DIPG glioma cells, dose response, cell-based, SU-DIPG-IV, MIPE4.0, CellTiter-Glo, qHTS (AID 1347063; cut-off not given, nearly all actives have AC50 up to about 30 µM;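 further: compound exposure lasted 48 hours before the viability readout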); settings: SU-DIPG-IV viability, CellTiter-Glo ATP luminescence
# [19] = stronger effect = lower value, cell number ratio, induced over uninduced
# [20] = measured here: relative caspase fold change +Dox/-Dox
# [21] = measured here: total cells with miR-34 induction, stronger effect = lower value
# [22] = measured here: total cells without miR-34 induction
# [23] = MELAS cybrid survival, CellTiter-Glo 48 h, stronger effect = higher value
# [24] = Rieske KO mouse fibroblast survival, CellTiter-Glo 72 h
smiles,measurement,setting,value
COc1ccc(-c2nc(N3CCOCC3)c3sc(CN(C)c4ncc(C(=O)NO)cn4)cc3n2)cn1,AC50,[1],0.0235 µM (active)
same,AC50,[2],0.0372 µM (active)
same,AC50,[3],0.0132 µM (active)
same,AC50,[4],0.0263 µM (active)
same,AC50,[5],0.0148 µM (active)
same,AC50,[6],0.00263 µM (active)
same,AC50,[7],0.00662 µM (active)
same,IC50,[8],0.295 µM (active)
same,fold change,[9]; [19],1.02 (inactive)
same,fold change,[9]; [20],0.447
same,cell count,[9]; [21],1250
same,cell count,[9]; [22],1230
same,z-score,[10]; [23],-0.053 (inactive)
same,z-score,[10]; [24],-3.69
same,inhibition,"[11]; at 0.5 µM, stronger effect = higher value",-17.1% (inactive) and 84.7% (active)
same,inhibition,"[11]; measured here: combination with BGB IC20, at 0.005 µM",-19% and -26.8%
same,inhibition,"[11]; measured here: combination with BGB IC40, at 0.005 µM",-13.4% and -10.7%
same,inhibition,"[11]; measured here: combination with BGB IC40, at 0.05 µM",-8.69% and -6.92%
same,inhibition,"[11]; measured here: combination with cisplatin, at 0.5 µM, stronger effect = higher value",-32.9% and 119%
same,inhibition,"[11]; measured here: combination with cisplatin, at 5 µM, stronger effect = higher value",120% and 126%
same,inhibition,"[12]; BGB combo, at 5 µM",99.9% and 99.7%
same,inhibition,[12]; at 0.5 µM,98.9% (active) and 93.4% (active)
same,inhibition,"[12]; cisplatin combo, at 5 µM",99.9%
same,inhibition,"[12]; measured here: with BGB IC20 combination, at 0.5 µM",97.8% and 90.5%
same,inhibition,"[12]; measured here: with cisplatin IC20 combination, at 0.5 µM",99.5% and 96.1%
same,inhibition,"[12]; single agent, at 5 µM",99.9%
same,inhibition,"[13]; BGB IC20 combo, at 0.005 µM",85.9% and 87.2%
same,inhibition,"[13]; BGB IC40 combo, at 0.005 µM",93.2% and 94%
same,inhibition,"[13]; BGB IC40 combo, at 0.05 µM",101%
same,inhibition,[13]; at 0.5 µM,-8.74% (inactive) and -32% (inactive)
same,inhibition,"[13]; cisplatin combo, at 0.05 µM",101%
same,inhibition,"[13]; cisplatin combo, at 0.5 µM",10.9% and -33%
same,inhibition,"[13]; cisplatin combo, at 5 µM",21.2% and -18.3%
same,inhibition,"[13]; measured here: 5 uM single agent, at 5 µM",1.99% and 3.43%
same,inhibition,[14]; at 0.5 µM,99.5% (active) and 95.4% (active)
same,inhibition,"[14]; measured here: with BGB IC20, at 0.5 µM",99.5% and 93.3%
same,inhibition,"[14]; measured here: with BGB IC20, at 5 µM",99.8% and 99.9%
same,inhibition,"[14]; measured here: with cisplatin IC20, at 0.5 µM",99.9%
same,inhibition,"[14]; measured here: with cisplatin IC20, at 5 µM",100% and 99.9%
same,inhibition,"[14]; single agent, at 5 µM",99.9%
same,inhibition,[15]; at 0.5 µM,55.1% (inactive) and 39.3% (inactive)
same,inhibition,"[15]; measured here: BGB combination, at 0.5 µM",45.2% and 33.3%
same,inhibition,"[15]; measured here: BGB combination, at 5 µM",89.9% and 80.2%
same,inhibition,"[15]; measured here: cisplatin combination, at 0.5 µM",50.8% and 33.9%
same,inhibition,"[15]; measured here: cisplatin combination, at 5 µM",91.2% and 86.1%
same,inhibition,[16]; at 0.5 µM,84.3% (active) and 90.7% (active)
same,inhibition,"[16]; cisplatin combination, at 0.5 µM",99.6% and 101%
same,inhibition,"[16]; cisplatin combination, at 5 µM",102% and 106%
same,inhibition,"[16]; measured here: BGB IC40 combination 0.05 uM, at 0.05 µM",55.4% and 3.88%
same,inhibition,"[16]; single agent, at 5 µM",109% and 106%
same,inhibition,[17]; at 0.5 µM,90.3% (active) and 89.8% (active)
same,inhibition,"[17]; cisplatin combo, at 5 µM",97.3% and 101%
same,inhibition,"[17]; measured here: BGB IC40 combination, at 0.05 µM",42.1% and 41.3%
same,inhibition,"[17]; measured here: combination with cisplatin, at 0.5 µM",91.8% and 91.3%
same,inhibition,"[17]; single agent, at 5 µM",98.7% and 99.3%
NC(=O)c1cccc2cn(-c3ccc([C@@H]4CCCNC4)cc3)nc12,AC50,[1],8.33 µM (active)
same,outcome,[2],inactive
same,outcome,[3],inactive
same,outcome,[18],inactive
same,outcome,[6],inactive
same,outcome,[7],inactive
CCCCCCCCCCCCCCCC(=O)O[C@@H]1[C@@H](O)[C@@H](O)[C@@H]([C@H](NC(=O)[C@@H]2C[C@@H](CCC)CN2C)[C@H](C)Cl)O[C@@H]1SC,outcome,[1],inactive
same,outcome,[2],inactive
same,outcome,[3],inactive
same,outcome,[18],inactive
same,outcome,[6],inactive
same,AC50,[7],10.5 µM (active)
same,outcome,[8],inactive
CN(CC(=O)N(Cc1ccc(C2CCCCC2)cc1)c1ccc(C(=O)O)c(O)c1)S(=O)(=O)c1c(F)c(F)c(F)c(F)c1F,AC50,[1],8.33 µM (active)
same,AC50,[2],11.8 µM (active)
same,AC50,[3],16.6 µM (active)
same,AC50,[4],6.61 µM (active)
same,AC50,[5],9.34 µM (active)
same,AC50,[6],3.32 µM (active)
same,AC50,[7],3.72 µM (active)
same,IC50,[8],8.33 µM (active)
Cc1c(Cn2c(C)nc3c(C(=O)O)cc(N4CCOCC4)cc32)cccc1C(F)(F)F,outcome,[1],inactive
same,outcome,[2],inactive
same,outcome,[3],inactive
same,outcome,[4],inactive
same,outcome,[5],inactive
same,outcome,[6],inactive
same,outcome,[7],inactive
same,outcome,[8],inactive
same,fold change,[9]; [19],0.907 (inactive)
same,fold change,[9]; [20],0.358
same,cell count,[9]; [21],8050
same,cell count,[9]; [22],8880
same,z-score,[10]; [23],-0.351 (inactive)
same,z-score,[10]; [24],0.912
